The nature of assay [1]: Nuclear factor erythroid 2-related factor 2/antioxidant responsive element (Nrf2/ARE) small molecule agonists: qHTS cell viability counter screen in human keratinocytes (AID 1919968; active = well fitted curve in the direction sought with a large enough effect in the repeat runs; an effect the other way counts as inactive or inconclusive; also: nearly all actives have a fitted effect of over 55% in size; also: potency is read from the fitted curve at half-maximal effect). In short, it runs like this: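 HaCaT ARE reporter line, 1,500 cells/well; 5 h settle, 37 C/5% CO2; cpd in DMSO pinned; 23 h exposure; CellTiter-Fluor, 1 h; fluorescence.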
Background: qHTS replaces the single test concentration by a dilution series.

Assay [2] can be described thus: Nuclear factor erythroid 2-related factor 2/antioxidant responsive element (Nrf2/ARE) small molecule agonists: luciferase reporter gene qHTS assay in human keratinocytes (AID 1919969). Also: nearly all actives have a fitted effect of over 35% in size. Also: potency is read from the fitted curve at half-maximal effect. Background: A reporter such as luciferase makes a cellular process visible.
Assay [3] concerns the target Gonadotropin-releasing hormone receptor (Homo sapiens) (UniProt P30968). Nature of the assay: Human gonadotropin-releasing hormone receptor (GnRHR) small molecule agonists, calcium flux assay in GnRHR-HEK293 cells (AID 1920063). Also: nearly all actives have a fitted effect of over 35% in size. In short, it runs like this:
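GnRHR-HEK293, 1500 cells/well, 18 h 37 C/5% CO2; Ca dye 1 h 37 C; cpd pinned (DMSO), agonist mode; kinetic FL 480/540, 3 min, 1 s reads; 15 conc, n=3.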

Assay [4] has as its target KiSS-1 receptor (Homo sapiens) (UniProt Q969F8). Description: Human kisspeptin (KISS1R) small molecule agonists, calcium flux assay in KISS1R-HEK293 cells (AID 1920064; active = well fitted curve in the direction sought with a large enough effect in the repeat runs; an effect the other way counts as inactive or inconclusive). A digest of the protocol:
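Stable human KISS1R HEK293 line; 18 h plating, 37 C/5% CO2; calcium dye 1 h 37 C; compound pin transfer; kinetic fluorescence Ex/Em 480/540, 3 min.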
In general terms: Calcium flux is commonly read through the fluorescence of an indicator in the cells.

Assay [5] in a line: p53 small molecule agonists, cell-based qHTS assay with rat liver microsomes (AID 1963578). A digest of the protocol: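 Agonist mode in p53RE-bla reporter cells, with compounds co-incubated 16 h at 37 C alongside 0.5 mg/mL rat liver microsomes and 0.5 mg/mL NADPH (final), followed by a 2 h LiveBLAzer detection step.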
The nature of assay [6]: p53 small molecule agonists, cell-based qHTS assay with human liver microsomes: qHTS cell viability counter screen (AID 1963579). Also: nearly all actives have a fitted effect of over 45% in size. A digest of the protocol: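 Metabolically activated exposure: compounds, human liver microsomes and NADPH (0.5 mg/mL final apiece) were added to p53RE-bla cells seeded 5 h earlier, left 16 h at 37 C, and then assessed for viability by CellTiter-Glo luminescence.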

Assay [7] is described as follows: p53 small molecule agonists, cell-based qHTS assay with rat liver microsomes: qHTS cell viability counter screen (AID 1963580). Also: nearly all actives have a fitted effect of over 45% in size. Also: potency is read from the fitted curve at half-maximal effect. In short, it runs like this: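 Viability is assessed in parallel with the p53 reporter read: HCT-116 p53RE-bla cells receive compounds plus rat microsomes and NADPH (0.5 mg/mL final apiece), incubate 16 h at 37 C, and then CellTiter-Glo luminescence is recorded.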

Assay [8] is described as follows: p53 small molecule agonists, cell-based qHTS assay: qHTS cell viability counter screen (AID 1963581). Also: nearly all actives have a fitted effect of over 45% in size. Also: potency is read from the fitted curve at half-maximal effect. A digest of the protocol: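 HCT-116 p53RE-bla cells, 4,000/well, plated 5 h before compound pin transfer; 16 h at 37 C; bla substrate 2 h RT; then CellTiter-Glo, 30 min RT, luminescence.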
The nature of assay [9]: p53 small molecule agonists, cell-based qHTS assay (AID 1963582; active = well fitted activation curve with a large enough effect in the signal ratio in the repeat runs, not every such curve was filed as active; the % refers to the signal ratio). A digest of the protocol: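 Reporter line: p53RE-bla. Pre-incubation 5 h, 37 C, 5% CO2; compound (DMSO, pin tool) 16 h, 37 C; B/G FRET substrate 2 h RT; fluorescence intensity read.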
Assay [10] addresses 5-hydroxytryptamine receptor 2A (Homo sapiens) (UniProt P28223). Nature of the assay: 5-hydroxytryptamine receptor 2A (HTR2A) small molecule antagonists, cell-based qHTS assay (AID 1963586). Also: nearly all actives have a fitted effect of over 45% in size. Also: potency is read from the fitted curve at half-maximal effect. A digest of the protocol:
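Antagonist-mode intracellular calcium assay: DOI (4 nM) added after 5 min compound pre-incubation at room temperature to dye-loaded HTR2A-CHO cells. Fluorescence followed for 3 min, sampled every second.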

Assay [11] shares this target. Nature of the assay: 5-hydroxytryptamine receptor 2A (HTR2A) small molecule agonists, cell-based qHTS assay (AID 1963587). Also: nearly all actives have a fitted effect of over 30% in size. A digest of the protocol:
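CHO cells stably expressing human HTR2A, plated 18 h, loaded with calcium dye 1 h at 37 C. Agonist mode: compounds added and intracellular calcium fluorescence recorded kinetically for 2 min at 1 sec intervals.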

Assay [12] has as its target Muscarinic acetylcholine receptor M1 (Homo sapiens) (UniProt P11229). Nature of the assay: Cholinergic receptor muscarinic 1 (CHRM1) small molecule antagonists, cell-based qHTS assay (AID 1963588). Also: nearly all actives have a fitted effect of over 40% in size. Also: potency is read from the fitted curve at half-maximal effect. In short, it runs like this:
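CHRM1-CHO calcium-flux assay, antagonist mode. Cells were seeded 18 h, dye-loaded 1 h at 37 C and given compound for 5 min at RT, then acetylcholine was added at 50nM. FDSS fluorescence was read 3 min; 15 concentrations, three runs.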

The target is the same in assay [13]. Description: Cholinergic receptor muscarinic 1 (CHRM1) small molecule agonists, cell-based qHTS assay (AID 1963589). Also: nearly all actives have a fitted effect of over 35% in size. Also: potency is read from the fitted curve at half-maximal effect. In short, it runs like this:
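Human M1 in stable CHO line; 18 h plating, 1 h dye load 37 C; cpd added (agonist mode); Ca2+ fluorescence kinetic read, 1 s intervals; 15 conc, 3 runs.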

Assay [14] in a line: cAMP Responsive Elements (CRE) small molecule agonists, cell-based qHTS assay (AID 1963590). A digest of the protocol:
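HEK 293T CRE-bla, 2,000 cells/well, 18 h preincubation 37 C/5% CO2; cpds (DMSO) pinned, 3 h; LiveBLAzer B/G FRET substrate, 2 h RT.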

Assay [15] in a line: cAMP Responsive Elements (CRE) small molecule antagonists, cell-based qHTS assay (AID 1963591; active = well fitted inhibition curve with a large enough effect in the signal ratio in the repeat runs, not every such curve was filed as active; the % refers to the signal ratio). A digest of the protocol: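 Beta-lactamase reporter read by FRET substrate (LiveBLAzer B/G) after 2 h at room temperature. CRE-bla HEK293T cells had received compound plus 0.25 uM (final) NKH477 for 3 h at 37 °C.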
Assay [16] deals with Beta-2 adrenergic receptor (Homo sapiens) (UniProt P07550). Nature of the assay: Adrenergic beta2 receptor (ADRB2) small molecule antagonists, cell-based qHTS assay (AID 1963592). Also: nearly all actives have a fitted effect of over 50% in size. Also: potency is read from the fitted curve at half-maximal effect. In short, it runs like this:
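Cells (CHO, stable ADRB2 overexpression) incubated 18-20hr at 37C; compounds added from DMSO; agonist mix (1nM isoproterenol, 100uM IBMX, 25uM Ro-20-1724) added; 0.5hr RT; d2-cAMP and anti-cAMP-cryptate added; 1hr RT; 665/615 nm read.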

The target of assay [17] is D(2) dopamine receptor (Homo sapiens) (UniProt P14416). Nature of the assay: Dopamine D2 receptor (DRD2) small molecule antagonists, cell-based qHTS assay (AID 1963595; active = well fitted inhibition curve with a large enough effect in the signal ratio in the repeat runs, with a control signal flat; the % refers to the signal ratio). In short, it runs like this: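 HTRF cAMP read-out at 665 and 620 nm emission (340 nm excitation). Antagonist mode: compounds were tested against 12 nM quinpirole in DRD2-HEK293 cells, with 200 nM NKH477 raising cAMP and 0.1 mM Ro20-1724 blocking its breakdown.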

The nature of assay [18]: G protein-coupled receptor (GPCR) small molecule agonists, calcium flux assay: HEK293 wild type cell line counter screen (AID 1920065). In short, it runs like this: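 Kinetic fluorescence at Ex/Em 480/540, recorded every second over 3 min, served as the read-out after compound addition. Each compound was tested at 15 concentrations in triplicate on cells pre-loaded with calcium dye for 1 h.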

The target of assay [19] is Beta-2 adrenergic receptor (Homo sapiens) (UniProt P07550). Description: Adrenergic beta2 receptor (ADRB2) small molecule agonists, cell-based qHTS assay (AID 1963593).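 Also: CHO cells stably overexpressing human ADRB2.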 In short, it runs like this: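 CHO cells stably over-expressing ADRB2 were plated overnight at 37C, then dosed with compounds plus a stimulation mix containing 100uM IBMX and 25uM Ro-20-1724 for 0.5hr at room temperature. cAMP was measured by HTRF competition, 1hr.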

Assay [20] has as its target D(2) dopamine receptor (Homo sapiens) (UniProt P14416). Nature of the assay: Dopamine D2 receptor (DRD2) small molecule agonists, cell-based qHTS assay (AID 1963594). Also: nearly all actives have a fitted effect of over 35% in size. A digest of the protocol: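 HEK293 cells stably expressing human DRD2, pre-treated with PDE inhibitor Ro20-1724 (0.1 mM final) and compound 10 min at room temperature, then stimulated with NKH477 (200nM […]) for 30 min. cAMP read by HTRF (665/620 nm).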

Values without a mark were called inactive. Inconclusive results are not listed. Calls of active or inactive are those of the source. Unless noted, calls follow the shape of the full dose curve.

Sequence of D(2) dopamine receptor (Homo sapiens) (P14416 whole entry, looked up): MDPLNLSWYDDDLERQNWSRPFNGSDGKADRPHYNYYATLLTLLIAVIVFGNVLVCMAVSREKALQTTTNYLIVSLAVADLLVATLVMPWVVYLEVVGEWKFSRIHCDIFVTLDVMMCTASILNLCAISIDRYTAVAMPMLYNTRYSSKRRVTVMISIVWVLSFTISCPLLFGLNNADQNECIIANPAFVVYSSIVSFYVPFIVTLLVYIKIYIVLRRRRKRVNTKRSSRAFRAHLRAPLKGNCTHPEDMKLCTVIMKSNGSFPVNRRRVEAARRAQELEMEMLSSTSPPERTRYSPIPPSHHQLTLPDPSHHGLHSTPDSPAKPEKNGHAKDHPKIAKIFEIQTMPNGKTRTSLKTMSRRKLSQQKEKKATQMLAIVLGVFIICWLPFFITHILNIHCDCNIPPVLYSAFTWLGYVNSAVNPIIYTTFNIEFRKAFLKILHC
Sequence of Muscarinic acetylcholine receptor M1 (Homo sapiens) (P11229 whole entry, looked up): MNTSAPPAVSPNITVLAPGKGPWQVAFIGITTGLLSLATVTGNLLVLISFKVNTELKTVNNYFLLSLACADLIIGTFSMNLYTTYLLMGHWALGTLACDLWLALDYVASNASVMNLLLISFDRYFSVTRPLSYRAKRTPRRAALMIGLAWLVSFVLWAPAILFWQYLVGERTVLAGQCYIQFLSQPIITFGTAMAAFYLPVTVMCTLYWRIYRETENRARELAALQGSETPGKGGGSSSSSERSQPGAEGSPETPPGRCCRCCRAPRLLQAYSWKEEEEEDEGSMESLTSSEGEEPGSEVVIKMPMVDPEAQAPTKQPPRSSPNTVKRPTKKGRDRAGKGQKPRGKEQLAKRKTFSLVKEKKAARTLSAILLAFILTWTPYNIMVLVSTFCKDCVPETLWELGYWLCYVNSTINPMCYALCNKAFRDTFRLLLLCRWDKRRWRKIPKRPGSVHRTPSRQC
Sequence of KiSS-1 receptor (Homo sapiens) (Q969F8 whole entry, looked up): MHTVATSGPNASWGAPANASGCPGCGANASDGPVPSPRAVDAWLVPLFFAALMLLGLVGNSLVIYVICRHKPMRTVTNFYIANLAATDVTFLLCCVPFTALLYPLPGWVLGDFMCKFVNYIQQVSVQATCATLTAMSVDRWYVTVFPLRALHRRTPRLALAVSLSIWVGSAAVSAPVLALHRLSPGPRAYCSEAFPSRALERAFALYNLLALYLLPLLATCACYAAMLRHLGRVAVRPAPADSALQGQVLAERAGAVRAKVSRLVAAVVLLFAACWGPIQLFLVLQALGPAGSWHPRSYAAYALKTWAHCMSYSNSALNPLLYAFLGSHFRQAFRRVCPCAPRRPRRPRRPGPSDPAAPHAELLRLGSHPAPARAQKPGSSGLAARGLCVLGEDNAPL
Sequence of 5-hydroxytryptamine receptor 2A (Homo sapiens) (P28223 whole entry, looked up): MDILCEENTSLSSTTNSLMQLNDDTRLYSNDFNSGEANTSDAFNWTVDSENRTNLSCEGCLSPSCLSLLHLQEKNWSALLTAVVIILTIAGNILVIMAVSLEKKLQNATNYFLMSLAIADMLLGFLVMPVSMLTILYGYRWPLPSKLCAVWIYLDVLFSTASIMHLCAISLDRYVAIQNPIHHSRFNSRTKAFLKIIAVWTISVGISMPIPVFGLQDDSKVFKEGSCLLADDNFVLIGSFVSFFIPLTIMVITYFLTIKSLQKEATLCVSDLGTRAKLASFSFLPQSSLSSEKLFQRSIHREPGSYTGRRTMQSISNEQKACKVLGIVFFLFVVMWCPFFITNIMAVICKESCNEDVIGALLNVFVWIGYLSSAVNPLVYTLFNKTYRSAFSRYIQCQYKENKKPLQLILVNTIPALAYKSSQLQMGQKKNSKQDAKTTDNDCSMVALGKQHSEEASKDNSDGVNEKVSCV
Sequence of Gonadotropin-releasing hormone receptor (Homo sapiens) (P30968 whole entry, looked up): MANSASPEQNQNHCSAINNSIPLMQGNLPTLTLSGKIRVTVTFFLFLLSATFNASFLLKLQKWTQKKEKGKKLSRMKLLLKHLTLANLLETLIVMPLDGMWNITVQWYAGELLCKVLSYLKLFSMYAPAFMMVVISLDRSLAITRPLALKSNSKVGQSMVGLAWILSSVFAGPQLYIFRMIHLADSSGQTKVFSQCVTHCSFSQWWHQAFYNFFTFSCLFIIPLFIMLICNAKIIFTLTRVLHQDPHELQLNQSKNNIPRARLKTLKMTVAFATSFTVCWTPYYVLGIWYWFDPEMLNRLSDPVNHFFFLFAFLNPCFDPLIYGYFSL
Sequence of Beta-2 adrenergic receptor (Homo sapiens) (P07550 whole entry, looked up): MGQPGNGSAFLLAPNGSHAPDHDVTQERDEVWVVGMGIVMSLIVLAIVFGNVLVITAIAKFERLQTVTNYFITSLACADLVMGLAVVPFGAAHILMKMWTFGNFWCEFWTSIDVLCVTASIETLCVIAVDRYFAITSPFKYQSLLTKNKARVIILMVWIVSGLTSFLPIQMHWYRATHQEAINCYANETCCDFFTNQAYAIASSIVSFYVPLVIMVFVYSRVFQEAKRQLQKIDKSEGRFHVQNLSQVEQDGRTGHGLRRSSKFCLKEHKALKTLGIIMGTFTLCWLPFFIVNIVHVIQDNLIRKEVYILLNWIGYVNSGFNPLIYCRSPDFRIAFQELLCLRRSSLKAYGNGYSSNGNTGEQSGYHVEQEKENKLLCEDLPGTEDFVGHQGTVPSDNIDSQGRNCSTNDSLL

Consider `Clc1ccc(Nc2nnc(Cc3ccncc3)c3ccccc23)cc1`, for which the Potency result in assay [1], in assay [2], in [3], in assay [4], in assay [5] and in assay [6] was “inactive” each time. Besides, the Potency entry in assay [7], in assay [8], in assay [9], in assay [11], in assay [13] and in [14] was “inactive” in each case. The Potency entry in [15], in assay [16] and in [17] was “inactive” throughout. Moreover, the Potency in assay [10] and in [12] was 18.3 µM (active) each time.
Regarding `Cc1cccc(C(=O)O)c1O`, the Potency result in assay [1], in assay [2], in assay [3], in assay [4], in assay [18] and in [8] was “inactive” in each case. Besides, the Potency entry in assay [10], in [11], in assay [12], in [14], in assay [16] and in [19] was “inactive” each time. Moreover, the Potency entry in assay [20] and in [17] was “inactive” throughout.
Turning to `O=C(O)COC(=O)Cc1ccccc1Nc1c(Cl)cccc1Cl`, the Potency entry in assay [1], in assay [2], in assay [3], in assay [4], in assay [6] and in [7] was “inactive” throughout. For the same compound, the Potency entry in [8], in assay [9], in [14], in assay [15], in assay [16] and in [20] was “inactive” each time. Moreover, the Potency result in [17] is “inactive”.
Turning to `O=C(Nc1ccc(Cl)c(Cl)c1)c1cc(Cl)cc(Cl)c1O`, the Potency in assay [1] is 3.44 µM (active); in [2] it was 27.3 µM (active); in assay [7] it was 40.8 µM (active); in [8], 4.08 µM (active); in assay [16] it was 24.3 µM (active). Moreover, the Potency entry in [3], in [4], in assay [5], in assay [20] and in [17] was “inactive” each time.
As to `O=C(O)CCCCCCCCCC(=O)O`, the Potency entry in [1], in assay [2], in [3], in assay [4], in assay [7] and in assay [8] was “inactive” each time. Further, the Potency result in assay [10], in [12], in [13], in assay [14], in assay [15] and in [16] was “inactive” in each case. In addition, the Potency entry in [20] and in [17] was “inactive” each time.
For the compound `CCCCC(CC)CNCC(CC)CCCC` (stereo not drawn), the Potency entry in assay [1], in assay [2], in assay [3], in assay [4], in [18] and in assay [8] was “inactive” in each case. Also, the Potency entry in [11], in [13], in assay [14], in [15], in assay [16] and in [19] was “inactive” in each case. Moreover, the Potency result in assay [20] and in assay [17] was “inactive” throughout.
As to `CN(C)C(=O)NC1(c2ccccc2)CCN(CC[C@@]2(c3ccc(F)c(F)c3)CN(C(=O)c3ccccc3)CCO2)CC1`, the Potency result in assay [1], in assay [2], in assay [3], in [4], in assay [5] and in assay [6] was “inactive” in each case. Besides, the Potency entry in assay [7], in assay [8], in assay [9], in assay [11], in assay [13] and in [16] was “inactive” throughout. In addition, the Potency entry in [19] and in [20] was “inactive” each time.
For `OCc1c[nH]c2ccccc12`, the Potency entry in assay [1], in assay [3], in assay [4], in assay [18], in assay [7] and in assay [12] was “inactive” in each case. The Potency result in assay [17] is “inactive”. The Potency in assay [2] is 61.1 µM (active); in [13], 0.0031 µM (active).
Turning to `CCC1(C)CC(=O)NC1=O` (stereo not drawn), the Potency entry in [1], in [2], in assay [3], in assay [4], in assay [18] and in assay [7] was “inactive” each time. Besides, the Potency result in assay [14], in assay [15], in [16], in assay [19], in [20] and in [17] was “inactive” throughout.
Take `Cc1onc(-c2c(Cl)cccc2Cl)c1C(=O)Cl`: the Potency entry in [1], in [2], in [3], in assay [4], in assay [5] and in assay [6] was “inactive” in each case. Further, the Potency result in assay [7], in [8], in [9], in assay [11], in [13] and in assay [15] was “inactive” in each case. Besides, the Potency entry in assay [16], in assay [19], in [20] and in assay [17] was “inactive” in each case.

Source of the values: PubChem BioAssay (Tox21).
